High-throughput results as filed in PubChem.
The list is not random: actives were taken first. Their share in the collection is about 21%.
Pf growth 48h: inhibits P. falciparum growth in the first generation, 48 h; P. falciparum luciferase growth in erythrocytes, 48 h; Potency, µM (series often up to 28.7 µM), actives largely listed as inhibitors; actives 5.9% (n = 310,000)
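Here the parasites carry a stable luciferase gene and grow inside erythrocytes in Albumax-based RPMI medium with compound for one erythrocytic cycle. Activity is scored as loss of luminescent signal.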
Pf growth 96h: P. falciparum growth inhibition at 96 hour, primary screen for plastid delayed-death inhibitors. actives 6.9% (n = 320,000). P. falciparum luciferase reporter growth, 96 h. Potency, µM (highest dose often 28.7 µM), usual class: inhibitors
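Readout is luminescence from an integrated firefly luciferase in P. falciparum. Red cells, 2% hematocrit and 0.05% parasitemia final, were cultured with compound through two parasite generations (96 hours) at 37 C, 5% CO2.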
NS1 function inh: inhibitors of influenza NS1 protein function; actives 0.4% (n = 270,000); Potency, µM (series often up to 46.1 µM); calls by dose curve; also: actives are rising curves; nearly all actives have a fitted effect of over 50% in size
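Compounds were scored for reversing the slow growth caused by influenza A NS1 in S. cerevisiae, measured by optical density at 600 nm. Assay medium contained 2% galactose at pH 6.0; NS1-free yeast of the same strain were the positive control.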
Shiga toxin inh: inhibitors of Shiga toxin in Vero cells; Vero cells, Shiga toxin protein synthesis inhibition reporter; inhibition, % at 38.7 µM; actives 9.2% (n = 290,000); AID 2315; in the data active = inhibition mostly above about 28%, no sharp cut-off; inactive = mostly below about 43%
SARS PLP yeast: inhibitors of SARS-CoV papain-like protease in yeast; S. cerevisiae expressing SARS-CoV PLpro, growth rescue; AID 485353; Potency, µM (highest dose often 32.9 µM), most hits filed as activators; actives 0.19% (n = 330,000); calls by dose curve; also: nearly all actives have a fitted effect of over 55% in size
CHX counter: counter-screen for Shiga toxin inhibitors: cycloheximide protein synthesis inhibition | cell reporter, cycloheximide protein synthesis inhibition counterscreen | max response, % | actives 12% (n = 300,000); in the data active = max response mostly above about 13%, no sharp cut-off; inactive = mostly below about 14%; also: read at 38.3 µM for the half of the compounds with a filed dose
Large screens that a line does not name were inactive. Unless noted, calls follow the shape of the dose curve; as a rule, active = well fitted inhibition curve with a large enough effect; inconclusive = small, poorly fitted or top-dose-only effect, or another doubt; inactive = no such curve, though single readings can be large or run the other way.

Cc1ccc(S(=O)(=O)NCC(=O)OCC(=O)NC(=O)NC2CCCC2)cc1	none (no result: NS1 function inh)
C=CCSc1nnc(-c2cc(C(C)(C)C)nn2Cc2ccc(F)cc2)n1C	Pf growth 48h 13µM, Pf growth 96h 9.3µM
O=C(COc1ccc2c(c1)OCO2)Nc1ccc(Cl)cn1	Shiga toxin inh 69, CHX counter 51
C/C(=N\N1CCCCCC1)c1c(O)n(-c2ccccc2)c(=O)[nH]c1=O	Pf growth 48h inconclusive, Pf growth 96h inconclusive
COc1ccc(-c2nc3ccccc3c(=O)n2CCOc2c(C)cccc2C)cc1	Pf growth 48h 12µM
Cn1ncc2c(Nc3ccc(Cl)c(Cl)c3)ncnc21	CHX counter 36.2
O=C1CC(c2ccco2)Sc2nc3ccccc3n21 (stereo not drawn)	Shiga toxin inh 82, CHX counter 36
COc1ccc(OCCCC(=O)Nc2cc(Cl)ccc2-n2cncn2)cc1	Pf growth 48h inconclusive, Pf growth 96h inconclusive (no result: NS1 function inh, Shiga toxin inh, CHX counter)
Cn1c(SCC(=O)NCc2ccco2)nc2ccccc2c1=O	Shiga toxin inh 73.5
COc1cccc(C(=O)NC(=S)Nc2ccccc2N2CCCCC2)c1	Pf growth 48h 7.4µM, Pf growth 96h inconclusive, NS1 function inh inconclusive, SARS PLP yeast inconclusive
CCOc1ccc(NC(=O)c2cccc(OC(=S)N3CCOCC3)c2)cc1	Pf growth 48h inconclusive, CHX counter 11
COc1ccccc1C(=O)NC(=O)COC(=O)CCOc1cc(C)ccc1C	Pf growth 48h inconclusive, Pf growth 96h inconclusive
CCCOc1ncnc2c1[nH]c1ccc(C)cc12	Shiga toxin inh 108, CHX counter 45
COc1cc(/C=C(\C#N)C(=O)N2CCCCC2)ccc1O	Pf growth 48h inconclusive, Pf growth 96h inconclusive (no result: SARS PLP yeast)
Nn1c(SCC(=O)N2CCCc3ccccc32)nnc1-c1ccc(Cl)cc1	Pf growth 96h 12µM
Cc1cc(OCC(O)CN2CCN(c3ccccn3)CC2)cc(C)c1Cl (stereo not drawn)	Pf growth 96h inconclusive
O=C(Nc1ccc2c(c1)OCCO2)c1ccccn1	CHX counter 12
CCCCC1(Cc2ccc([N+](=O)[O-])cc2)C(=O)N(c2ccccc2)N(c2ccccc2)C1=O	Pf growth 48h 4.1µM, Pf growth 96h inconclusive
CCOC(=O)CN1C(=O)S/C(=C/c2cc(C)n(-c3ccccn3)c2C)C1=O	Shiga toxin inh 69, CHX counter 59 (no result: Pf growth 48h)
Cc1ccc(C(O)(c2ccc(C)c(C)c2)C2CN3CCC2CC3)cc1C (stereo not drawn)	Pf growth 96h inconclusive
COc1cc(OC)cc(C(=O)OCC(=O)NCCCc2ccccc2)c1	none
[O-]/[N+](=C/c1cccnc1)c1ccc(Br)cc1	Shiga toxin inh 94, CHX counter 37 (no result: Pf growth 96h)
O=C1CCC(C(=O)N2CCCC(Nc3ccc(F)cc3)C2)=NN1 (stereo not drawn)	none
CC1(C)CC(=O)C2=C(C1)c1c(ccc3ccccc13)NC2c1ccco1 (stereo not drawn)	Pf growth 48h inconclusive (no result: Pf growth 96h)
COc1ccc(OC)c(NC(=O)CCN2CCN(c3ccccc3F)CC2)c1	none (no result: Pf growth 48h)
C=CCn1c(-c2ccc(Cl)cc2)cnc1SC(C)C(=O)NC(N)=O (stereo not drawn)	Pf growth 96h inconclusive (no result: NS1 function inh)
O=C(CSc1nc2ccccc2n1Cc1ccccc1Cl)N/N=C/c1ccccc1C(=O)O	Pf growth 48h inconclusive, Pf growth 96h 5.2µM, NS1 function inh inconclusive, CHX counter 17
CC(=O)Nc1cc(C(=O)OCC(=O)c2ccc(C)cc2)ccc1C	Shiga toxin inh 128, CHX counter 86
O=C(c1cccs1)N1CCC(N2CCN(c3ccccc3)CC2)CC1	Pf growth 96h 3.3µM
O=C1CC(c2ccc3c(c2)OCO3)Sc2nc3ccccc3n21 (stereo not drawn)	Shiga toxin inh 106, CHX counter 51
COC(=O)[C@H](CC(C)C)NC(=O)c1ccc(NC[C@@H](N)CS)cc1-c1cccc2ccccc12	none (no result: Pf growth 48h, Pf growth 96h, NS1 function inh, SARS PLP yeast)
COc1ccc(N=C2SC(C(=O)O)CC(=O)N2C)cc1 (stereo not drawn)	none
Cc1ccc(S(=O)(=O)Nc2nc(-c3ccccc3)cs2)cc1	none
CCc1nc2c(c(=O)c3ccccc3n2C)c(=O)n1-c1ccc(F)cc1	Pf growth 96h inconclusive
C/C=C(\C)C(=O)NCCN1C2=NC[C@H](C(C)C)N2C[C@@H]1Cc1ccc(OC)cc1	none
CC1(C)COC(c2coc3ccccc3c2=O)OC1	Shiga toxin inh 87, CHX counter 46
COc1cccc(-c2nnn(CC(=O)NC3CCCC3)n2)c1OC	Pf growth 96h 9.3µM
COc1cc(/C=N/NC(=O)c2ccccn2)ccc1OC(=O)c1ccc(Br)cc1	CHX counter 25.3
N#Cc1ccc(C(=O)OCC(=O)NC2CCCC2)cc1	none
COc1ccc(C)cc1NC(=O)C1CCN(C(=O)c2ccco2)CC1	none
CC1CCN(CCCCOc2cccc(Br)c2)CC1	Pf growth 48h inconclusive, Pf growth 96h 2.6µM
COc1ccc(N2CCN(S(=O)(=O)c3cc4c(cc3C)NC(=O)CO4)CC2)cc1	Pf growth 96h inconclusive
O=C(Nc1cccc(NC(=O)c2ccco2)c1)c1ccc2c(c1)OCO2	none
C[C@]12CC[C@@H]3c4ccc(O)cc4CC[C@H]3[C@@H]1C[C@H](O)C2O (stereo partly drawn)	Pf growth 96h inconclusive (no result: NS1 function inh, Shiga toxin inh, SARS PLP yeast, CHX counter)
O=C(CNCc1ccc(Cl)cc1)Nc1ccc(C(=O)N2CCCCC2)cc1	Pf growth 48h inconclusive
COc1ccc(OCc2cc(=O)c3ccc4c(c3o2)C=CC(C)(C)O4)cc1OC	none (no result: Pf growth 48h, Pf growth 96h, NS1 function inh, Shiga toxin inh, CHX counter)
O=C(O)c1ccc(NCc2nc3ccccc3n2CCOc2ccccc2Cl)cc1	Pf growth 48h inconclusive (no result: NS1 function inh)
COc1cccc(CN(C)C(=S)Nc2ccc(C)c(C)c2)c1	none (no result: NS1 function inh)
Cc1nccn1CCOc1ccccc1Cl	NS1 function inh inconclusive
CC(c1ccco1)N(C(=O)c1ccc(Cl)c([N+](=O)[O-])c1)c1ccccn1 (stereo not drawn)	none
CCOc1ccc(N2C(=O)S/C(=C\c3cccn3C)C2=O)cc1	Pf growth 48h 3.3µM, Pf growth 96h 2.9µM
Cc1csc(NC(=O)c2sc3nc(-c4cccs4)ccc3c2N)n1	Pf growth 48h inconclusive, Shiga toxin inh 69, SARS PLP yeast inconclusive, CHX counter 41
